Reference: PubChem BioAssay AID1159580 (chemical genetic matrix, 2015)
About 2,000 (36%) of roughly 5,500 compounds were called active. About 18% were inconclusive and are not listed. No stated cut-off is given here; in the data, active means normalized growth mostly below about 0.91 (no sharp cut-off); inconclusive means no clear call, values can overlap the other calls; inactive means mostly above about 0.92. Some of the results follow. Where a SMILES comes first, the peptide text is derived from it. Bridges are numbered along the chain shown (N, C = ends). [ ]: non-standard residue; d: D form. The star is where a group is joined. ξ: configuration not given here. ξDab(CH2SO3H) = NC(CCNCS(=O)(=O)O)C(=O)O; Heptanoyl(6-Me) = CC(C)CCCCC(=O)*; Dab = NCC[CH](N)C(=O)O

Experiment: chemical genetic growth profiling, strain panel (AID 1159580);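 further: tested at 20 µM; growth read once vehicle control cultures reached saturation at 30 °C; 1 = growth at the plate median or of vehicle wells; lower values mean less growth of the strain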
Conditions: growth OD

Measured: normalized growth

CCC(C)C1NC(=O)C(CCNCS(=O)(=O)O)NC(=O)C(NC(=O)C(CCNCS(=O)(=O)O)NC(=O)C(NC(=O)C(CCNCS(=O)(=O)O)NC(=O)CCCCC(C)C)C(C)O)CCNC(=O)C(C(C)O)NC(=O)C(CCNCS(=O)(=O)O)NC(=O)C(CCNCS(=O)(=O)O)NC(=O)C(C(C)CC)NC1=O (configuration not stated) ({Heptanoyl(6-Me)}-[ξDab(CH2SO3H)]T[ξDab(CH2SO3H)][Dab][ξDab(CH2SO3H)]II[ξDab(CH2SO3H)][ξDab(CH2SO3H)]T; lactam 4-C; configuration not given here)
inactive: S. cerevisiae deletion strains, locus YJR075W, strain HOC1, hits give low values 1 | S. cerevisiae deletion strains, locus YKL009W, strain mrt4, hits give low values 0.986 | S. cerevisiae deletion strains, locus YKL068W, hits give low values 0.964 | S. cerevisiae deletion strains, locus YKL085W, strain MDH1 (second series), hits give low values 0.951 | S. cerevisiae deletion strains, locus YKL085W, strain MDH1, hits give low values 0.951 | S. cerevisiae deletion strains, locus YKL160W, strain elf1, hits give low values 1.02 | S. cerevisiae deletion strains, locus YKL190W, strain CNB1, hits give low values 0.969 | S. cerevisiae deletion strains, locus YKR001C, strain vps1, hits give low values 0.972 | S. cerevisiae deletion strains, locus YKR026C, strain gcn3, hits give low values 0.98 | S. cerevisiae deletion strains, locus YKR091W, strain srl3, hits give low values 0.98 | S. cerevisiae deletion strains, locus YLL001W, strain dnm1, hits give low values 0.994 | S. cerevisiae deletion strains, locus YLL026W, hits give low values 0.997 | S. cerevisiae deletion strains, locus YLL041C, strain sdh2, hits give low values 0.993 | S. cerevisiae deletion strains, locus YLR027C, strain aat2, hits give low values 0.995 | S. cerevisiae deletion strains, locus YLR039C, strain RIC1, hits give low values 0.962 | S. cerevisiae deletion strains, locus YLR058C, strain SHM2, hits give low values 0.988 | S. cerevisiae deletion strains, locus YLR102C, strain apc9, hits give low values 0.962 | S. cerevisiae deletion strains, locus YLR113W, strain HOG1, hits give low values 1.1 | S. cerevisiae deletion strains, locus YLR221C, strain rsa3, hits give low values 0.99 | S. cerevisiae deletion strains, locus YLR258W, strain gsy2, hits give low values 0.99 | S. cerevisiae deletion strains, locus YLR262C, strain YPT6 (second series), hits give low values 0.997 | S. cerevisiae deletion strains, locus YLR262C, strain YPT6, hits give low values 0.992 | S. cerevisiae deletion strains, locus YLR268W, strain sec22, hits give low values 0.978 | S. cerevisiae deletion strains, locus YLR320W, strain mms22, hits give low values 0.96 | S. cerevisiae deletion strains, locus YLR330W, strain CHS5, hits give low values 0.968 | S. cerevisiae deletion strains, locus YLR342W, strain FKS1 (second series), hits give low values 1.02 | S. cerevisiae deletion strains, locus YLR342W, strain FKS1, hits give low values 1 | S. cerevisiae deletion strains, locus YLR357W, strain rsc2, hits give low values 0.963 | S. cerevisiae deletion strains, locus YLR370C, strain arc18, hits give low values 0.979 | S. cerevisiae deletion strains, locus YLR371W, strain rom2, hits give low values 0.962 | S. cerevisiae deletion strains, locus YLR384C, strain iki3, hits give low values 0.998 | S. cerevisiae deletion strains, locus YLR418C, strain cdc73, hits give low values 0.989 | S. cerevisiae deletion strains, locus YML016C, strain PPZ1, hits give low values 0.978 | S. cerevisiae deletion strains, locus YML032C, strain rad52, hits give low values 0.963 | S. cerevisiae deletion strains, locus YML120C, strain ndi1, hits give low values 0.971 | S. cerevisiae deletion strains, locus YML124C, strain tub3, hits give low values 0.964 | S. cerevisiae deletion strains, locus YMR058W, strain fet3, hits give low values 0.987 | S. cerevisiae deletion strains, locus YMR078C, strain ctf18, hits give low values 0.976 | S. cerevisiae deletion strains, locus YMR125W, strain sto1, hits give low values 0.973 | S. cerevisiae deletion strains, locus YMR129W, hits give low values 0.979 | S. cerevisiae deletion strains, locus YMR205C, strain PFK2, hits give low values 0.958 | S. cerevisiae deletion strains, locus YMR223W, strain ubp8, hits give low values 0.99 | S. cerevisiae deletion strains, locus YMR231W, strain pep5, hits give low values 0.987 | S. cerevisiae deletion strains, locus YMR263W, strain SAP30, hits give low values 0.985 | S. cerevisiae deletion strains, locus YMR307W, strain GAS1, hits give low values 1.12 | S. cerevisiae deletion strains, locus YNL067W, strain RPL9B, hits give low values 0.991 | S. cerevisiae deletion strains, locus YNL071W, strain lat1, hits give low values 0.981 | S. cerevisiae deletion strains, locus YNL128W, strain TEP1, hits give low values 0.971 | S. cerevisiae deletion strains, locus YNL153C, strain GIM3, hits give low values 0.987 | S. cerevisiae deletion strains, locus YNL183C, strain NPR1, hits give low values 0.935 | S. cerevisiae deletion strains, locus YNL209W, strain ssb2, hits give low values 1.02 | S. cerevisiae deletion strains, locus YNL233W, strain BNI4, hits give low values 0.996 | S. cerevisiae deletion strains, locus YNL248C, strain rpa49, hits give low values 1.02 | S. cerevisiae deletion strains, locus YNL250W, strain rad50, hits give low values 0.95 | S. cerevisiae deletion strains, locus YNL271C, strain bni1, hits give low values 0.963 | S. cerevisiae deletion strains, locus YNL298W, strain CLA4, hits give low values 0.974 | S. cerevisiae deletion strains, locus YNL307C, strain MCK1, hits give low values 0.982 | S. cerevisiae deletion strains, locus YNL322C, strain KRE1 (second series), hits give low values 0.983 | S. cerevisiae deletion strains, locus YNL322C, strain KRE1, hits give low values 0.972 | S. cerevisiae deletion strains, locus YNR049C, strain mso1, hits give low values 0.994 | S. cerevisiae deletion strains, locus YNR052C, strain pop2, hits give low values 0.968 | S. cerevisiae deletion strains, locus YOL006C, strain TOP1, hits give low values 1.02 | S. cerevisiae deletion strains, locus YOL012C, strain htz1 0.945 | S. cerevisiae deletion strains, locus YOL147C, strain pex11, hits give low values 0.982 | S. cerevisiae deletion strains, locus YOR001W, strain rrp6, hits give low values 0.961 | S. cerevisiae deletion strains, locus YOR061W, strain CKA2, hits give low values 0.978 | S. cerevisiae deletion strains, locus YOR069W, strain VPS5, hits give low values 0.983 | S. cerevisiae deletion strains, locus YOR070C, strain gyp1, hits give low values 0.996 | S. cerevisiae deletion strains, locus YOR080W, strain dia2, hits give low values 0.984 | S. cerevisiae deletion strains, locus YOR083W, strain WHI5, hits give low values 0.987 | S. cerevisiae deletion strains, locus YOR106W, strain vam3, hits give low values 1.03 | S. cerevisiae deletion strains, locus YOR136W, strain idh2, hits give low values 0.966 | S. cerevisiae deletion strains, locus YOR144C, strain elg1, hits give low values 0.962 | S. cerevisiae deletion strains, locus YOR184W, strain ser1, hits give low values 1.01 | S. cerevisiae deletion strains, locus YOR231W, strain MKK1, hits give low values 0.998 | S. cerevisiae deletion strains, locus YOR265W, strain rbl2, hits give low values 0.998 | S. cerevisiae deletion strains, locus YOR270C, strain vph1, hits give low values 0.834 | S. cerevisiae deletion strains, locus YOR290C, strain snf2, hits give low values 1.01 | S. cerevisiae deletion strains, locus YOR316C, strain cot1, hits give low values 0.947 | S. cerevisiae deletion strains, locus YPL051W, strain arl3, hits give low values 1 | S. cerevisiae deletion strains, locus YPL055C, strain LGE1, hits give low values 0.991 | S. cerevisiae deletion strains, locus YPL078C, strain atp4, hits give low values 0.998 | S. cerevisiae deletion strains, locus YPL106C, strain sse1, hits give low values 0.941 | S. cerevisiae deletion strains, locus YPL240C, strain hsp82, hits give low values 0.988 | S. cerevisiae deletion strains, locus YPL241C, strain CIN2, hits give low values 0.974 | S. cerevisiae deletion strains, locus YPL256C, strain CLN2, hits give low values 1.06 | S. cerevisiae deletion strains, locus YPR119W, strain clb2, hits give low values 0.955 | S. cerevisiae deletion strains, locus YPR141C, strain kar3, hits give low values 0.937 | S. cerevisiae deletion strains, locus YPR163C, strain tif3, hits give low values 0.971 | S. cerevisiae deletion strains, locus YPR167C, strain met16, hits give low values 0.945 | S. cerevisiae deletion strains, strain wtn01, hits give low values 0.973 | S. cerevisiae strains, strain wild type, hits give low values 0.98
